Bioassay records as filed in PubChem.
Vif-A3G inh: blocks the Vif interaction with human APOBEC3G; HeLa A3G-eYFP + Vif (tagged APOBEC3G with the HIV-1 protein that degrades it), YFP fluorescence, overnight; 0.076% of 410,000 active; Q9HC16; AID 602310; Potency, µM (titrated, usually from 46.1 µM), for inactives: at the top dose activity, negative = active, actives largely listed as inhibitors; note: potency is the fitted concentration of half-maximal effect; % is set by controls: 0 for no effect and ±100 for the full control effect; nearly all actives have a fitted effect of over 60% in size
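HeLa cells stably expressing Vif and C-terminally eYFP-tagged A3G, seeded overnight at 37 deg C, then exposed to compound by pintool overnight at 37 deg C. Rise in yellow fluorescence (Ex 488/Em 500-530, Acumen) marks blocked Vif-driven A3G degradation.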
Epigenetic derep: derepresses silenced GFP reporter in murine cells. 0.2% of 280,000 active. murine LDR cells, GFP reporter derepression, 30 h. Potency, µM (series often up to 53.9 µM), for the others: at the top dose GFP activation, most hits filed as activators. AID 1865; note: potency is the fitted concentration of half-maximal effect; % of control where 0% means no effect; nearly all actives have a fitted effect of over 60% in size
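Murine LDR cells bearing a silenced CMV-driven GFP reporter were exposed to compound for 30 h at 37 C. After PBS washes, GFP-positive cells (20-120 um objects) counted by laser-scanning microplate cytometry.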
Vif-A3F inh: inhibitors of Vif-A3F interaction; HeLa A3F-eYFP + Vif (tagged APOBEC3F with the HIV-1 protein that degrades it), YFP fluorescence increase; 0.2% of 390,000 active; Potency, µM (series often up to 46.1 µM), inactives show at the highest dose activity, negative = active; AID 602313; note: potency is the fitted concentration of half-maximal effect; % of control where 0% means no effect; nearly all actives have a fitted effect of over 65% in size
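Fluorescence increase (Ex 488/Em 500-530) after overnight compound treatment at 37 deg C flags inhibition of Vif-driven A3F-eYFP loss in stable HeLa A3F-eYFP/Vif cells seeded overnight beforehand.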
MBNL1-CUG inh: inhibitors of human MBNL1 binding to CUG repeat RNA; TR-FRET MBNL1-His/biotin-(CUG)12 binding, 665/545 ratio; Potency, µM (titrated, usually from 57.5 µM), inactives show top-dose activity change, negative = inhibition, usual class: inhibitors; 0.036% of 280,000 active; active = well fitted inhibition curve with a large enough effect in the signal ratio, with a control signal flat, not every such curve was filed as active; inconclusive = small, poorly fitted or top-dose-only effect, or effect the other way, or a change in a side signal; inactive = no such curve, though single readings can be large or run the other way; the % refers to the signal ratio; note: potency is the fitted concentration of half-maximal effect; % is set by controls: 0 for no effect and ±100 for the full control effect
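Inhibition of protein-RNA binding appears as loss of TR-FRET between terbium anti-His antibody on MBNL1-His and streptavidin-XL665 on biotin-(CUG)12. Activity is normalized to buffer-only and uninhibited-complex controls.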
TSG101-PTAP inh: blocks PTAP/TSG101 interaction to inhibit HIV-1 budding; AID 493005; 340,000 tested, under 10 active; Fluorescence polarization, FITC-PTAP peptide / Tsg101 binding; Q99816; Potency, µM (top dose mostly 115 µM), without a hit: at the top dose activity change, negative = inhibition, actives largely listed as inhibitors; active = well fitted inhibition curve with a large enough effect in the main read-out, with a control signal flat, not every such curve was filed as active; inconclusive = small, poorly fitted or top-dose-only effect, or effect the other way, or a change in a side signal; inactive = no such curve, though single readings can be large or run the other way; note: potency is the fitted concentration of half-maximal effect; % of control where 0% means no effect
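Fluorescence polarization binding of Tsg101 binding domain (10 uM final) to FITC-labeled PTAP peptide (50 nM final) in HEPES pH 7.5 buffer with NaCl, Tween 20, EDTA, TCEP. Compounds added before peptide; binding 20 min at RT.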
CBFb RUNX1 block: CBF-beta/RUNX1 interaction disruption; AlphaScreen CBFb-His/RUNX1-biotin binding, biochemical; Potency, µM (series often up to 59.8 µM), for inactives: at the top dose activity, negative = inhibition, most hits filed as inhibitors; 230,000 tested, under 10 active; AID 1477; note: % of control where 0% means no effect
Target sequence (Q01196 whole entry, looked up): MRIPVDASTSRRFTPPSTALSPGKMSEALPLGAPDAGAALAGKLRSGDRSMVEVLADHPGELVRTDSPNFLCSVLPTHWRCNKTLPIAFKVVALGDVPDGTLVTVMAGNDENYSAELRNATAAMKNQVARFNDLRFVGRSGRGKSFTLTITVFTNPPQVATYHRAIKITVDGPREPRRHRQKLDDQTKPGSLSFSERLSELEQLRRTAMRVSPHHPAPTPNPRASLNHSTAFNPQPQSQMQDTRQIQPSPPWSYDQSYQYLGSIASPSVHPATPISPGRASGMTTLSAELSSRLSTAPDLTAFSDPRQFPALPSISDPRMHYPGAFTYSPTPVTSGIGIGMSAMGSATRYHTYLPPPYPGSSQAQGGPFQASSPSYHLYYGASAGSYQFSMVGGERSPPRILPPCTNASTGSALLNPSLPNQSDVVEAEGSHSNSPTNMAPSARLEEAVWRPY
Target sequence (Q13951 whole entry, looked up): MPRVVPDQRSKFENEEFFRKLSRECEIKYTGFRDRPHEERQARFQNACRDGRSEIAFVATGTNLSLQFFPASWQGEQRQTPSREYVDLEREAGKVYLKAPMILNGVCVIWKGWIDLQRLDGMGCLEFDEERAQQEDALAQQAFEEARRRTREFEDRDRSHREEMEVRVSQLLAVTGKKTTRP
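Compounds were screened at multiple concentrations against a preformed CBF-beta(His)/RUNX1(biotin) complex (30 nM of each) for 15 min at room temperature, followed by 90 min with nickel and streptavidin beads and AlphaScreen reading.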
Active calls of the source: *; ? = inconclusive; nt = not tested or not shown; ! = not confirmed by another sample; [ ] = dose if it differs, or a comment. The list is not random: actives were taken first. Their share in the collection is about 0.37%. Unless noted, calls come from the whole dose curve; as a rule, active = well fitted curve in the direction sought with a large enough effect; inconclusive = small, poorly fitted or top-dose-only effect, or another doubt; inactive = no such curve, though single readings can be large; an effect the other way counts as inactive or inconclusive.

SMILES	Vif-A3G inh	Epigenetic derep	Vif-A3F inh	MBNL1-CUG inh	TSG101-PTAP inh	CBFb RUNX1 block
Cc1ccc(C(=O)O)cc1Nc1nc2ccccc2n2nnnc12	-23%	0%	11µM*	nt	nt	nt
COc1cccc(C2=CC(c3ccc(N(C)C)cc3)n3nnnc3N2)c1 (stereo not given)	?	0%	32µM*	19%	-1%	-4%
O=c1c2ccccc2nc(/C=C/c2ccc([N+](=O)[O-])cc2)n1CCCO	-24%	-1%	8%	?	3%	-19%
O=Cc1sc(Nc2ccccc2)nc1Cl	?	1%	25µM*	?	13%	3%
CCOC(=O)c1c(-c2ccccc2)csc1NC(=O)/C(C#N)=C\c1ccc(O)c(OC)c1	?	nt	?	nt	23%	nt
CCOc1ccccc1-c1nnc2n1N=C(c1ccccc1OC)CS2	nt	nt	nt	nt	nt	-3%
CCOc1cccc(C2C=C(c3ccc4c(c3)OCO4)NC(c3ccccc3Cl)N2)c1O (stereo not given)	-23%	nt	nt	nt	nt	nt
O=S(=O)(NCCNCC=Cc1ccc(Br)cc1)c1cccc2cnccc12	-4%	nt	nt	nt	nt	nt
COc1ccc(OC)c(/C=C/c2nc3ccccc3nc2C)c1	-23%	nt	nt	nt	nt	nt
CC(=O)Nc1sc(C)c(C)c1C(=O)OCC(=O)Nc1ccccc1	?	nt	11µM*	nt	-6%	nt
N#Cc1cc(C#N)c(SCC(=O)N2CC(=O)Nc3ccccc32)nc1N	-29%	nt	?	nt	11%	nt
O=[N+]([O-])c1ccc(O)c2ncccc12	0%	6.3µM*	?	?	-1%	?
CCOC(=O)c1[nH]c(=O)[nH]c1CSc1nc(C)cc(C)n1	1%	?	1%	-9%	1%	3%
CC(=O)c1cccc(-c2ccnc3c2CC(C(=O)NCc2ccco2)O3)c1 (stereo not given)	0.89µM*	nt	nt	nt	nt	nt
CC(NC(=O)/C(C#N)=C/c1ccco1)c1ccccc1 (stereo not given)	0%	-1%	-6%	21%	-3%	1%
N#Cc1c(C(F)(F)F)cc(-c2cccs2)nc1SCC(=O)Nc1cccc(C(F)(F)F)c1	?	16µM*	10µM*	nt	nt	nt
Clc1cccc[n+]1CCCCCC[n+]1ccccc1Cl	-6%	nt	nt	nt	nt	nt
C(=C\c1ccnc2ccccc12)/c1ccc(-[n+]2cc[n+](-c3ccc(/C=C/c4ccnc5ccccc45)cc3)cc2)cc1	0%	nt	nt	nt	nt	nt
O=C(N/N=C/c1ccc([N+](=O)[O-])o1)c1cc2ccccc2o1	?	0%	-12%	?	-2%	-13%
COc1ccc2c(C)cc(SCC(=O)NC3CCCCC3)nc2c1	-3%	nt	?	nt	-7%	nt
Nc1cccc2[nH]cnc12	3%	nt	nt	nt	nt	nt
CC(NC(=O)c1ccc(Nc2nc3ccccc3n3nnnc23)cc1)c1ccccc1 (stereo not given)	?	?	7.1µM*	nt	nt	nt
CCOc1cc(/C=N/NC(=O)c2ccc(CN3CCOCC3)cc2)ccc1OC	0%	-1%	1%	15%	-2%	0%
CCOc1cc(-c2nnc(SCC(=O)Nc3ccc(F)c(F)c3)nc2-c2ccc(OC)c(OCC)c2)ccc1OC	-4%	16µM*	2%	nt	nt	nt
c1ccc(N=NC2=NN(c3ccccc3)CS2)cc1	3%	nt	4µM*	nt	nt	nt
SMILES	Vif-A3G inh	Epigenetic derep	Vif-A3F inh	MBNL1-CUG inh	TSG101-PTAP inh	CBFb RUNX1 block
CC(=O)Nc1sc(C)c(C)c1C(=O)OCC(=O)Nc1cccc(C)c1	-2%	nt	?	nt	1%	nt
COc1ccc(-n2c(C)cc(/C=C3\SC(=S)NC3=O)c2C)cc1	-21%	25µM*	10µM*	-4%	0%	1%
CCCCn1c(N)c(N(CC(C)C)C(=O)c2ccncc2)c(=O)[nH]c1=O	-4%	nt	3%	nt	0%	nt
COc1ccc(OC)c2sc(NC(=O)CCS(=O)(=O)c3ccccc3)nc12	11µM*	nt	3%	nt	-3%	nt
CCc1ccc2nc(SCC(=O)Nc3ccccc3N3CCOCC3)c(C#N)cc2c1	?	?	10µM*	1%	-6%	0%
CSCC[C@H](NC(=O)[C@H](Cc1ccccc1)n1c(=O)[nH]c2ccccc2c1=O)C(=O)N1CCC[C@@H]1C(=O)O	10µM*	nt	-2%	-5%	8%	nt
CN(C)CCCN1C(=O)c2cccc3cccc(c23)C1=O	5%	nt	-14%	?	-1%	nt
Cc1ccc(N2C(=O)CS/C2=C(\C(Cl)=C(Cl)Cl)[N+](=O)[O-])cc1	?	?	25µM*	10%	1%	?
Nc1ccc(/C=C/c2ccnc3ccccc23)c(N)c1	-11%	nt	nt	nt	nt	nt
C/C(=N\NC(=O)C(C)Oc1ccc([N+](=O)[O-])cc1)c1ccccn1 (stereo not given)	-5%	16µM*	-5%	10%	-2%	?
COc1ccc(/C=c2\s/c(=C/C(=O)c3ccc(C)cc3)[nH]c2=O)c(OC)c1	?	7%	25µM*	-21%	?	3%
Oc1c(CN2CCc3ccccc3C2)cc(Cl)c2cccnc12	-13%	4µM*	?	37%	-11%	nt
OCC[n+]1ccc(/C=C/c2c[nH]c3ccccc23)cc1	?	2%	3.5µM*	nt	?	6%
CCCCCCCCCC[n+]1ccc(/C=C/c2c[nH]c3ccccc23)cc1	7%	nt	nt	nt	nt	nt
Cc1ccccc1OCC(=O)Nc1cc(C)c(O)c(-c2nc3ccccc3o2)c1	-1%	nt	nt	nt	nt	nt
NC(=O)NCCC[C@H](N)C(=O)O	nt	1%	nt	nt	nt	4%[21.7 µM]
CC[N+]1(CC(=O)c2ccc(Cl)cc2)CCCCC1	-1%	nt	nt	nt	nt	nt
COc1ccc2oc(=O)c(-c3nc4ccc(C)cc4[nH]3)cc2c1	?	11µM*	?	nt	nt	nt
N=C1S/C(=C\c2ccc(-c3cccc(Cl)c3)o2)C(=O)N1c1nccs1	-4%	?	25µM*	?	0%	-8%
Cc1ccc(S(=O)(=O)CCSc2nc(C)cc(C(F)(F)F)c2C#N)cc1	11µM*	?	?	-8%	?	0%
O=c1oc(/C=C/c2ccc([N+](=O)[O-])s2)nc2ccccc12	-18%	nt	28µM*	5%	-8%	nt
O=S(=O)(Nc1nc2ccccc2nc1N1CCN(c2ccccn2)CC1)c1ccc(Cl)cc1	?	0%	7.9µM*	1%	-18%	3%
CC1=CC(C)(C)Nc2ccc(OC(=O)c3cccnc3)cc21	?	?	?	2%	-3%	-11%
O=C1CSC(=S)N1Cc1cccnc1	?	2%	11µM*	5%	-2%	-10%
